Results filed as inconclusive are left out. A call without a number means that no potency is given here. Values without a mark were called inactive. Activity calls are given as the source filed them. Calls come from the whole dose curve; as a rule, active = well fitted curve in the direction sought with a large enough effect; inconclusive = small, poorly fitted or top-dose-only effect, or another doubt; inactive = no such curve, though single readings can be large; an effect the other way counts as inactive or inconclusive.
What was measured:
[1] = molecular target: Rap guanine nucleotide exchange factor 3 (Homo sapiens) (UniProt O95398); experiment: Confirmatory qHTS for agonist of cAMP-regulated guanine nucleotide exchange factor 3 (EPAC1) (AID 1645881); note: nearly all actives have a fitted effect of over 75% in size; note: potency is the fitted concentration of half-maximal effect;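 for activation: EPAC1 catalysed release of BODIPY-GDP from Rap1B seen as fluorescence loss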
Sequence of Rap guanine nucleotide exchange factor 3 (Homo sapiens) (O95398 whole entry, looked up): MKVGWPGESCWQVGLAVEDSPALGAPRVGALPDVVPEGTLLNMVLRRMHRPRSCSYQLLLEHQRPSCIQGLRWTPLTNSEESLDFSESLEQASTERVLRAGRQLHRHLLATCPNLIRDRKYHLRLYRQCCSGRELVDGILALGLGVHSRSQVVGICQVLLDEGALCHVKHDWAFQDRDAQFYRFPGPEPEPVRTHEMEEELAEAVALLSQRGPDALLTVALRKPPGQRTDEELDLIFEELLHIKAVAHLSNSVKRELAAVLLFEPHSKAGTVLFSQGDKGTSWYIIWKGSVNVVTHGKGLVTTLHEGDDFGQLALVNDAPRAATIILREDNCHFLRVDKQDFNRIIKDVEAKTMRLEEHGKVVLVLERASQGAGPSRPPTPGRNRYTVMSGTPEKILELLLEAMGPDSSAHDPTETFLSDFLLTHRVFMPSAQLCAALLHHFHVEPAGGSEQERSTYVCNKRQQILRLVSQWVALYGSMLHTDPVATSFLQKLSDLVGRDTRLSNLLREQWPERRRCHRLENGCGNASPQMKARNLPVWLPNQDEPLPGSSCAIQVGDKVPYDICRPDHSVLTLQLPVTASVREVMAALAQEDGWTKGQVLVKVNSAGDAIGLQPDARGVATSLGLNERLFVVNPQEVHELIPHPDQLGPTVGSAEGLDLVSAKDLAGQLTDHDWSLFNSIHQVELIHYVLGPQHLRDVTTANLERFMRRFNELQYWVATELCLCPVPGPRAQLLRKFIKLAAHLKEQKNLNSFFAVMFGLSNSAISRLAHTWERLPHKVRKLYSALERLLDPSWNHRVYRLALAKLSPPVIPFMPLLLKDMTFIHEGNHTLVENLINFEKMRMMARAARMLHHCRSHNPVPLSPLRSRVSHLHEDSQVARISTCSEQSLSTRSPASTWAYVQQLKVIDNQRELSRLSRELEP

[2] = molecular target: Rap guanine nucleotide exchange factor 4 (Homo sapiens) (UniProt Q8WZA2); experiment: Confirmatory qHTS for agonist of cAMP-regulated guanine nucleotide exchange factor 4 (EPAC2) (AID 1645884);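 note: nucleotide exchange releases bodipy-GDP from Rap1 and this lowers its fluorescence; nearly all actives have a fitted effect of over 65% in size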
Sequence of Rap guanine nucleotide exchange factor 4 (Homo sapiens) (Q8WZA2 whole entry, looked up): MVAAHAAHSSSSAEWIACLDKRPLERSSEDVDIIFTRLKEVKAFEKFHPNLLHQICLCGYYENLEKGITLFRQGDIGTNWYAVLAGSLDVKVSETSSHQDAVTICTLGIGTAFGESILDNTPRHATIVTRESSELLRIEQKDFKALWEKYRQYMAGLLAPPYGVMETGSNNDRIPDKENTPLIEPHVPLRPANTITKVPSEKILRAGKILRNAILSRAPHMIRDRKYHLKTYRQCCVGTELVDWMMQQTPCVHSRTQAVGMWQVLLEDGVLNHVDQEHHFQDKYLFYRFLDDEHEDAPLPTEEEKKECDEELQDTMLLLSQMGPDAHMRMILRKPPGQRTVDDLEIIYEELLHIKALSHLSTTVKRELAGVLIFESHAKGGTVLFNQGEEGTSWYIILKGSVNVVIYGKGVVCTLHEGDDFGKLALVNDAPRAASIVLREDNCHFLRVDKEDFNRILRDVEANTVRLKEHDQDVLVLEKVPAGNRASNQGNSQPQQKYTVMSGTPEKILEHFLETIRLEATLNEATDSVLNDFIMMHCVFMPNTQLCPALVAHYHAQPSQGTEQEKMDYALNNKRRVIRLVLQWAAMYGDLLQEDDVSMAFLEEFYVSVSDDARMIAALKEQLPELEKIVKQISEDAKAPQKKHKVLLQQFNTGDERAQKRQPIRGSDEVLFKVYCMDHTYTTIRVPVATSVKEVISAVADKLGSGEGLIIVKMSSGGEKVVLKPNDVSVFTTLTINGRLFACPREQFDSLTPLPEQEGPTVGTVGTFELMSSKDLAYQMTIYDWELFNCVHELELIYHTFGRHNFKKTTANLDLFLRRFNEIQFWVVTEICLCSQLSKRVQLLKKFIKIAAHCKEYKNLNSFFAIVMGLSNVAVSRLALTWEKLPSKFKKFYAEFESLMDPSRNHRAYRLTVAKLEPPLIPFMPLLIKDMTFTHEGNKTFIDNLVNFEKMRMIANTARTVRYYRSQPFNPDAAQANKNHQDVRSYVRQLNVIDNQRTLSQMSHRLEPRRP

[3] = molecular target: Rap guanine nucleotide exchange factor 4 (Homo sapiens) (UniProt Q8WZA2); experiment: Confirmatory qHTS for antagonist of cAMP-regulated guanine nucleotide exchange factor 4 (EPAC2) (AID 1645885); note: nearly all actives have a fitted effect of over 25% in size; note: potency is the fitted concentration of half-maximal effect
[4] = molecular target: Rap guanine nucleotide exchange factor 3 (Homo sapiens) (UniProt O95398); experiment: Counterscreen qHTS for antagonist of cAMP-regulated guanine nucleotide exchange factor 3 (EPAC1) (AID 1645888);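 note: fluorescence loss as bound BODIPY-GDP is released from Rap1B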
Procedure, shortened: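 Rap1B–BODIPY-GDP (250 nM) with 50 uM GDP; compounds pin-transferred to 9.74 nM–152 uM final (activator) or from 7.32 nM upwards (inhibitor). Fluorescence Ex/Em 480/540 nm read at 5 and 30 min, then after adding cAMP or buffer, at room temperature.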

| Structure (SMILES) | Potency [1] | Potency [2] | Potency [3] | Potency [4] | activation [2] | activity change, negative = inhibition [4] | outcome [3] |
| --- | --- | --- | --- | --- | --- | --- | --- |
| CCN(CCCNC(=O)c1cc2cc3ccc(OC)cc3nc2s1)c1cccc(C)c1 | inactive | inactive | inactive | inactive | – | – | – |
| O=C(COc1ccc(Cl)cc1)NC1=NN(c2ccccc2)C(=O)C1 | inactive | inactive | inactive | inactive | – | – | – |
| Clc1cccc(Cc2c(-c3ccco3)nc3ccc(Br)cn23)c1 | inactive | – | inactive | – | 2.6% [at 17.1 µM, percent relative to cAMP agonist control] | -13.4% [at 30.8 µM] | – |
| OCCCNc1ncnc2oc(-c3ccccc3)c(-c3ccccc3)c12 | inactive | – | inactive | – | 0.534% [at 17.1 µM, percent relative to cAMP agonist control] | -6.04% [at 30.8 µM] | – |
| Cc1cc(C)c(S(=O)(=O)/N=C2\C=C(Nc3ccc(C(=O)O)cc3)C(=O)c3ccccc32)c(C)c1 | inactive | inactive | inactive | inactive | – | – | – |
| COC(=O)Cn1c(CN2CCc3ccccc3C2)nc2c1c(=O)n(C)c(=O)n2C | inactive | inactive | inactive | inactive | – | – | – |
| CC(C)CNc1ncnc2onc(-c3ccc(Cl)cc3)c12 | inactive | inactive | inactive | inactive | – | – | – |
| CCOC(=O)c1ccc(NC(=O)CC2Nc3cccc4cccc(c34)NC2=O)cc1 (stereo not given) | inactive | inactive | inactive | inactive | – | – | – |
| Cc1ccc(C(=O)N2CCc3cc(CNC(=O)CSc4ccccc4)ccc32)cc1 | inactive | inactive | inactive | inactive | – | – | – |
| COc1ccc(OCc2nc3ccccc3n2Cc2ccc(C(C)(C)C)cc2)cc1 | inactive | inactive | inactive | inactive | – | – | – |
| Cc1ccc(-c2nc(-c3cc4cccc(OCc5ccc(F)cc5)c4oc3=O)no2)cc1 | inactive | inactive | inactive | inactive | – | – | – |
| Cc1cc(SCC(=O)N/N=C/c2ccc(O)c(O)c2)nc2ccccc12 | inactive | – | inactive | – | 5.52% [at 17.1 µM, percent relative to cAMP agonist control] | -2.02% [at 30.8 µM] | – |
| O=C1C(=O)c2ccc(-c3ccccc3)cc2-c2ccccc21 | inactive | inactive | inactive | inactive | – | – | – |
| CCCCn1c(COc2cccc(OC)c2)nc2ccccc21 | inactive | inactive | – | inactive | – | – | inactive [at 12.7 µM] |
| Cc1ccn2c(=O)nc(SCC(=O)Nc3ccc4c(c3)OCO4)nc2c1 | inactive | inactive | inactive | inactive | – | – | – |
| O=C(O)c1ccc(N2C(=O)CC(SC(=NCc3ccc4c(c3)OCO4)Nc3ccc(F)cc3)C2=O)cc1 (stereo not given) | inactive | inactive | inactive | inactive | – | – | – |
| C/C(=N\Nc1nc2ccccc2[nH]1)c1cc2ccccc2o1 | inactive | – | inactive | – | 1.22% [at 17.1 µM, percent relative to cAMP agonist control] | -0.654% [at 30.8 µM] | – |
| Cc1cc(C)cc(-n2ccnc2SCC(=O)Nc2ccc3c(c2)OCO3)c1 | inactive | inactive | inactive | inactive | – | – | – |
| COc1ccc(NC(=O)Cn2ncc(Cl)c(Cl)c2=O)cc1S(=O)(=O)N1CCOCC1 | inactive | – | inactive | – | -6.12% [at 17.1 µM, percent relative to cAMP agonist control] | 1.4% [at 30.8 µM] | – |
| CCN1CCc2c(sc(NC(=O)c3cc4ccccc4cc3OC)c2C(N)=O)C1 | inactive | – | inactive | – | 8.91% [at 17.1 µM, percent relative to cAMP agonist control] | -3.83% [at 30.8 µM] | – |
| CCn1c(=O)c2sccc2n2c(CCCC(=O)N3CCN(c4cc(Cl)ccc4C)CC3)nnc12 | inactive | inactive | inactive | inactive | – | – | – |
| Cc1ccc(-c2nc3ccc(Br)cn3c2Cc2ccccc2)cc1 | inactive | inactive | inactive | inactive | – | – | – |
| Cc1cccc(-n2ccnc2SCC(=O)Nc2ccc(F)cc2F)c1C | inactive | inactive | inactive | inactive | – | – | – |
| COCCNc1nc2cc(-c3ccsc3)sc2c(=O)n1C | inactive | inactive | inactive | inactive | – | – | – |
| Cc1cccc(Cn2c(COc3ccccc3)nc3ccccc32)c1 | inactive | inactive | inactive | inactive | – | – | – |
| COc1cc(-c2cc(OC)c3c(C)oc(C)c3c(=O)c2)ccc1OC(=O)c1ccccc1F | inactive | inactive | – | inactive | – | – | inactive [at 12.7 µM] |
| CC(c1ccccc1)n1cc2c(c1-c1ccccc1Br)c(=O)n(C)c(=O)n2C (stereo not given) | inactive | inactive | inactive | inactive | – | – | – |
| Cn1cnnc1SCC(=O)Nc1sc2c(c1C(N)=O)CCC2 | inactive | inactive | inactive | inactive | – | – | – |

| Structure (SMILES) | Potency [1] | Potency [2] | Potency [3] | Potency [4] | activation [2] | activity change, negative = inhibition [4] | outcome [3] |
| --- | --- | --- | --- | --- | --- | --- | --- |
| CCc1nc2c(OCc3ccc(C(F)(F)F)cc3)cccn2c1N(C)C(=O)C(C)C | inactive | – | inactive | – | -0.706% [at 17.1 µM, percent relative to cAMP agonist control] | -5.96% [at 30.8 µM] | – |
| COc1ccc(Nc2cc(C(=O)NCCCN3CCN(c4ccccc4F)CC3)c3ccccc3n2)c(OC)c1 | inactive | inactive | inactive | inactive | – | – | – |
| Cc1ccc(NC(=O)c2sc3nc(-c4ccncc4)ccc3c2N)cc1 | inactive | inactive | inactive | inactive | – | – | – |
| CCCS(=O)(=O)c1c(S(=O)(=O)CCC)c2cnccn2c1C(=O)c1ccc(CC)cc1 | inactive | – | inactive | – | 12.5% [at 17.1 µM, percent relative to cAMP agonist control] | -2.89% [at 30.8 µM] | – |
| O=C(CSc1nc(O)cc(=O)n1-c1ccccc1)Nc1ccc2c3c(cccc13)CC2 | inactive | – | inactive | – | 0% [at 17.1 µM, percent relative to cAMP agonist control] | -9.82% [at 30.8 µM] | – |
| O=C(O)CC/C(=C/c1cccc(NC(=O)c2ccccc2Cl)c1)c1nc2ccccc2s1 | 100 µM (active) | inactive | inactive | inactive | – | – | – |
| CCc1ccccc1OCC(=O)NCC1COc2ccccc2O1 (stereo not given) | inactive | inactive | inactive | inactive | – | – | – |
| Cc1ccc(C(NC(=O)C2CCN(Cc3ccc(Cl)c(Cl)c3)CC2)c2ccccn2)cc1 (stereo not given) | inactive | inactive | inactive | inactive | – | – | – |
| CCc1nc2c(OCc3ccc(C(F)(F)F)cc3)cccn2c1N(C)C(=O)c1ccc(C)cc1 | inactive | inactive | inactive | inactive | – | – | – |
| COc1ccc(OCc2nc3ccccc3n2C(C)c2ccccc2)cc1 (stereo not given) | inactive | inactive | inactive | inactive | – | – | – |
| CS(=O)(=O)c1ccc(C(=O)NCCN2C(=O)S/C(=C\c3cccnc3)C2=O)cc1[N+](=O)[O-] | inactive | – | inactive | – | 1.36% [at 17.1 µM, percent relative to cAMP agonist control] | -27.7% [at 30.8 µM] | – |
| COc1cc(NC(=O)c2cccc([N+](=O)[O-])c2)ccc1NC(=O)c1ccco1 | inactive | inactive | inactive | inactive | – | – | – |
| O=C1C(Cl)=C(NCCc2ccccc2)C(=O)c2ccccc21 | inactive | inactive | inactive | inactive | – | – | – |
| COc1ccccc1Nc1cc2cc(Br)ccc2c(=O)[nH]1 | inactive | inactive | inactive | inactive | – | – | – |
| CCC(CO)n1c(SCc2cc([N+](=O)[O-])cc3c2OCOC3)nc2ccccc2c1=O (stereo not given) | inactive | – | inactive | – | 10.3% [at 17.1 µM, percent relative to cAMP agonist control] | 19.8% [at 30.8 µM] | – |
| Cc1ccc(C)c(Cn2c(CN(C)Cc3ccccc3)nc3c2c(=O)n(C)c(=O)n3C)c1 | inactive | inactive | inactive | inactive | – | – | – |
| O=C1c2ccccc2C(=O)C12OC2c1cccc2ccccc12 (stereo not given) | inactive | inactive | inactive | inactive | – | – | – |
| CCCc1nc2ccc(C(=O)OC)cn2c1Cc1ccc(C)cc1 | inactive | inactive | inactive | inactive | – | – | – |
| CCn1c(=O)c(C(=O)Nc2ccccc2S(N)(=O)=O)c(O)c2ccccc21 | inactive | inactive | inactive | inactive | – | – | – |
| O=C(O)c1ccc(/C=C2\COc3ccccc3C2=O)cc1 | inactive | inactive | 84.9 µM (active) | inactive | – | – | – |
| COc1ccc(CN(C(=O)c2cccs2)c2nccs2)cc1OC | inactive | inactive | inactive | inactive | – | – | – |
| COc1ccc2oc(=O)c(-c3nnc(NCc4ccco4)s3)cc2c1 | inactive | – | inactive | – | 7.34% [at 17.1 µM, percent relative to cAMP agonist control] | 15.5% [at 30.8 µM] | – |
| O=C(Cn1ncc(Cl)c(Cl)c1=O)NC(=O)NC1CCCCC1 | inactive | – | inactive | – | 3.69% [at 17.1 µM, percent relative to cAMP agonist control] | -1.53% [at 30.8 µM] | – |
| CCc1nc2c(OCc3ccc(OC(F)F)cc3)cccn2c1N(C)C(=O)c1cccs1 | inactive | inactive | inactive | inactive | – | – | – |
| CC(C)(C)C(C(=O)n1cccc1C#N)c1ccccc1 (stereo not given) | inactive | – | inactive | – | 5.44% [at 17.1 µM, percent relative to cAMP agonist control] | 3.86% [at 30.8 µM] | – |
| CC(C)N(Cc1ccccc1)C(=O)c1nc(-c2ccc(Cl)cc2)n2c1CCCCC2 | inactive | inactive | – | inactive | – | – | inactive [at 12.7 µM] |
| Cc1cc(/C=C2\SC(=S)NC2=O)c(C)n1-c1cccc(O)c1 | inactive | inactive | inactive | inactive | – | – | – |

Reference: PubChem BioAssay (NCATS)
